This is an account of results in PubChem BioAssay AID1345083 (National Center for Advancing Translational Sciences (NCATS), 2018).

In all, about 94,000 compounds went through this assay and about 6,200 (6.6%) were called active. Entries that show only a call come without a potency. About 31% were inconclusive and are not listed. Calls follow the shape of the dose curve; as a rule, active = well fitted inhibition curve with a large enough effect; inconclusive = small, poorly fitted or top-dose-only effect; inactive = flat fitted curve, though single readings scatter. This excerpt belongs to a sample that is enriched for actives.
Potency is read from the fitted curve at half-maximal effect.

The nature of the test: Cytotoxic Profiling in HEK 293 Cell Line of Diverse Libraries Using Quantitative High-Throughput Screening. Also: nearly all actives have a fitted effect of over 60% in size. As to conditions: HEK 293 viability, ATP luminescence (CellTiter-Glo), 48-72 h; series mostly up to 115 µM. The method, boiled down: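 CellTiter-Glo luminescence (cellular ATP) was read after 48 or 72 hr of compound exposure at 37 degree Celsius. Cells were HEK 293 plated at 250 cells/well.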
With `Cc1nn2c(c1-c1ccccc1-c1ccccc1)N(C(=O)CN1CCOCC1)CCC2`, the Potency entry was “inactive”. As to `COc1ccccc1Nc1ccnc(N2CCC(C(=O)NCc3cccc(Cl)c3)CC2)n1`, the Potency is 39.8 µM (active). Consider `CNC(=O)c1cc[nH]c1C1CCCN(C(=O)Cc2c[nH]c3ccccc23)C1` (centres undefined), for which the Potency entry was “inactive”. `O=C(c1ccc(CO)o1)N1CCC2(CC1)[C@H](O)C[C@@H]2OCCO`: the Potency result is “inactive”. For the compound `Cc1noc(C)c1-c1cc(-c2ccccc2Oc2ccccc2)cn2cncc12`, the Potency is 79.4 µM (active).

With `CC1(c2cccnc2)N(Cc2ccccc2)C(=O)OC12CCN(C(=O)c1cccc(Cl)c1)CC2` (centres undefined), the Potency result is “inactive”. Consider `COc1cccc(C(=O)N2CCC(N3C(=O)c4c(c(C)nn4-c4ccccc4)C3C)C2)c1` (centres undefined), for which the Potency was 35.5 µM (active). `CC(C)CCN1CCC2(CC1)C(=O)NCN2Cc1ccc(Cl)cc1`: the Potency result is “inactive”.

`Cc1nn(-c2ccccc2)c2c1C(C(C)C)N(C1CN(C(=O)c3ccc(Cl)nc3)C1)C2=O` (centres undefined): the Potency result is “inactive”.

For `Cc1ccc(S(=O)(=O)N(C)CC2CCOCC2)cc1F`, the Potency entry is “inactive”. As for `O=C(NCc1ccc(Cl)nc1)c1cn2c(n1)CN(C(=O)c1cccnc1)CC2`, the Potency result is “inactive”. Take `Cc1cc(C)n(CCC(=O)N[C@@H]2CN(S(C)(=O)=O)C[C@H]2CN(C)C)n1`: the Potency result was “inactive”. With `COc1cccc(CC(=O)NC2CCN(c3cn[nH]c(=O)c3)CC2)c1`, the Potency entry was “inactive”. Consider `CC(=O)N1CCC(Cc2ccc(C(=O)NC3CC3)cc2)CC1`, for which the Potency entry was “inactive”. Take `COc1cccc(CN2CCOC3CCN(C(=O)c4cccnc4)CC3C2=O)c1` (centres undefined): the Potency entry was “inactive”. As for `Cc1noc(C)c1[S+](=O)([O-])N1CCC(C(=O)N2CCC(c3nc4ncccc4[nH]3)CC2)CC1`, the Potency entry is “inactive”. As for `COc1ccc(CCC(=O)N2CCCC(c3nc(-c4cccnc4)no3)CCNC(=O)CC2)cc1` (centres undefined), the Potency result is “inactive”. Consider `O=C(Cn1nc2c(cc1=O)CCCC2)Nc1nc(-c2ccc3c(c2)OCCCO3)cs1`, for which the Potency entry was “inactive”. Take `O=C(O)C[C@@H]1CCN(C(=O)c2ccc(C(F)(F)F)cc2)C[C@@H]1CCN1CCN(c2ccc(F)cc2)CC1`: the Potency result is “inactive”.

Regarding `CCCn1c(C)cnc1C1CCN(C(=O)C2CCCC2)C1` (centres undefined), the Potency result is “inactive”.

For the compound `C[C@@H](NC(=O)c1cccnc1)c1c(-c2ccc(F)cc2)noc1C(=O)O`, the Potency entry is “inactive”. With `O=C(c1cccc(Cl)c1)N1CCC(C(=O)N2CCCC(c3nc4ccncc4[nH]3)C2)CC1` (centres undefined), the Potency result was “inactive”. `CCc1ocnc1C(=O)NC1CC(c2cc(N3CCC(O)C3)ncn2)C1` (centres undefined): the Potency entry was “inactive”. The result for `O=C(Cn1nc2c(cc1=O)CCCC2)Nc1nc(-c2ccc3c(c2)OCO3)cs1` reads “inactive”; that for `FC(F)(F)c1cccc(-c2cc(C3=CCOCC3)c3cncn3c2)c1`, 100 µM (active); that for `CC1(C)[C@H](Cc2cc(CC3CCCCC3)on2)C[C@@H]1NC1CCOCC1`, 28.2 µM (active). The result for `CN1[C@@H](CCC(=O)N2CCN(c3ccccn3)CC2)CNC(=O)[C@@H]2[C@H]1CCN2Cc1csnn1` reads “inactive”; that for `CNC(=O)N1CCC(C2CCN(C(=O)C3CC=CC3)C2)CC1` (centres undefined), “inactive”. In the case of `O=C1Cc2c(-c3ccc(Oc4ccccc4)cc3)n[nH]c2CN1CCc1ccncc1`, the Potency is 79.4 µM (active). The result for `C1CCC(COCCc2noc(C3CNC3)n2)C1` reads 6.31 µM (active); that for `O=C(O)[C@@H]1CN(C(=O)CCCn2cncn2)C[C@H]1c1ccc2c(c1)OCO2`, “inactive”. Consider `COc1ccc(-c2nc3c(c(=O)[nH]2)CCN(C(=O)Cc2ccc(OC)c(Cl)c2)C3)cc1`, for which the Potency result is “inactive”. As for `CNC(=O)c1cc(C2CC2)nc2onc(C3CCCN3C(=O)c3ccccc3)c12` (centres undefined), the Potency result is “inactive”. As for `Cc1cc2nc3n(c(=O)c2n1CC(=O)Nc1ccc(Br)cc1)CCCC3`, the Potency entry was “inactive”. As to `COc1cccc(NC(=O)NC[C@H]2O[C@@H](CO)[C@@H](O)[C@H]2N(C)CCN(C)C)c1`, the Potency entry is “inactive”.

As for `CC(C)C1=NOC2(CCN(C3CCCCC3)CC2)C1`, the Potency entry was “inactive”. For the compound `O=C(NCc1ccccn1)C1CCN(C(=O)c2ccc(-c3cccs3)cc2)CC1`, the Potency result is “inactive”.

Regarding `O=S(=O)(Cc1cccc(F)c1)N1CCC(C2CCNC2)CC1` (centres undefined), the Potency entry was “inactive”. For `CN1Cc2ncnc(NCc3cccs3)c2CN(c2ccccc2)C1=O`, the Potency entry is “inactive”. As for `COc1ccc(C(=O)N2CCCC(c3nc(-c4cnccn4)no3)CCNC(=O)CC2)c(OC)n1` (centres undefined), the Potency entry is “inactive”.

Turning to `CN1CCCCCCN(C(=O)Nc2ccccc2)CCC1=O`, the Potency entry is “inactive”. With `Cn1cnc(S(=O)(=O)N2CCOCCNC(=O)[C@@H]3CCC[C@@H]32)c1`, the Potency result is “inactive”.

As for `COc1ccc(C2Cn3nnc(-c4noc(-c5ccc(OC)cc5C)n4)c3CO2)cc1` (centres undefined), the Potency entry was “inactive”.

Turning to `CC(C(=O)NC1CCCCC1)[C@@H]1CC[C@@]2(C)CC[C@H](N[S+](C)(=O)[O-])[C@@H](C)[C@@H]2[C@H]1O` (some centres undefined), the Potency entry is “inactive”.

On to `COCCN1C(=O)[C@@H]2C[C@@H](CN2C(=O)Nc2ccccc2)Oc2ccccc21`, for which the Potency entry is “inactive”. The result for `O=C(C1CC1)N1CCC2(CC1)C(=O)NCN2Cc1ccc(Cl)cc1` reads “inactive”. As for `Cc1cccc(-c2cc(C3CCN(S(=O)(=O)c4cccc(C#N)c4)CC3)[nH]n2)c1`, the Potency is 25.1 µM (active). The result for `CC(=O)N1CCC(N2CCOC[C@H]2c2ncc(-c3ccc(Cl)s3)[nH]2)CC1` reads “inactive”. As for `COc1ccc(-c2ccnc(N[C@H]3CO[C@H]4[C@@H]3OC[C@H]4OC(=O)Nc3cccc4ccccc34)n2)cc1`, the Potency is 39.8 µM (active).

With `CC(=O)NC[C@@H]1C=C(C)[C@H](CC(=O)N2CCCC2)C[C@H]1C(C)C`, the Potency entry is “inactive”.

As for `Cc1nc(N2CCC(NC(=O)c3cnccn3)CC2)cc(C(F)(F)F)n1`, the Potency result was “inactive”.

With `COc1ccc(-c2ccc3c(n2)CN(CCOc2ccccc2)C(=O)CO3)cc1F`, the Potency is 79.4 µM (active). On to `O=C(NCc1ccccc1-n1cncn1)C1CC(=O)N(Cc2ccccn2)C1` (centres undefined), for which the Potency entry was “inactive”. Regarding `COc1cccc(N2CCN(C(=O)C3(c4ccc(NC(C)=O)cc4)CCC3)CC2)c1`, the Potency entry was “inactive”.

In the case of `Cc1ccc(C(=O)N2CCC(c3n[nH]c(=O)n3-c3ccccc3)CC2)cc1F`, the Potency entry was “inactive”. For `COc1ccccc1NC(=O)N1CCC2(CCNC(=O)CC2)CC1` the value was “inactive”; for `CCn1ccc(C(=O)N2CCCN(S(=O)(=O)c3ccccc3)CCC(=O)NCC2)n1`, “inactive”; for `CC(C)NC(=O)C1CCc2nnc(CNC(=O)c3ccc(Cl)cc3Cl)n21` (centres undefined), “inactive”. On to `COc1cc(NC(=O)C2Cn3cccc3C(=O)N2)cc(OC)c1` (centres undefined), for which the Potency entry was “inactive”. `Cc1ccc(-c2cccc(CN3CCCC3C(=O)NCC(F)(F)F)c2)cc1Cl` (centres undefined): the Potency is 31.6 µM (active). With `COc1ccccc1-c1cccc(C(=O)N2CCC[C@H]2C(=O)N(C)C)c1`, the Potency result was “inactive”.

Turning to `CCOc1ccccc1C(=O)N1Cc2cnc(Cc3ccc(OC)cc3)nc2C1`, the Potency result was “inactive”.

As for `COC[C@H]1CCCN1Cc1nc(C2(O)CCN(CC3CCCCC3)CC2)cs1`, the Potency entry is “inactive”. Consider `COc1ccccc1Nc1ncc2c(n1)CN(C(=O)COc1ccccc1)CCN2`, for which the Potency result is “inactive”. With `CC1=C[C@@H](CN(CC2CC2)CC2CC2)[C@H](C(C)C)C[C@H]1Cc1nc2c(C)cccc2[nH]1`, the Potency is 89.1 µM (active). Regarding `COc1cccc(NC(=O)N[C@H]2CCN(C(=O)C=C(C)C)[C@@H]2C(=O)N[C@@H](Cc2cccs2)C(N)=O)c1`, the Potency result was “inactive”. The result for `O=C(N1CCCC1c1nc(CCOCC2CC2)no1)C1(c2ccccc2)CC1` (centres undefined) reads “inactive”; that for `COC(=O)c1c(NC(=O)c2ccccc2)c2cc(NC(C)C)cnc2n1CC1CCCO1` (centres undefined), “inactive”; that for `O=C(c1ccoc1)N1CCOc2ccc(CN3CCc4ccccc4C3)cc2C1`, 39.8 µM (active). With `CN(CCNC(=O)C1CCCN(S(C)(=O)=O)CCC(=O)NCC1)C1CCCCC1` (centres undefined), the Potency result is “inactive”. Turning to `CC1CCN([C@@H]2[C@H](O)[C@H](CO)O[C@@H]2CNC(=O)Nc2ccccc2)CC1`, the Potency result was “inactive”. In the case of `CC/C=C(\C)CN1CCC2(CC1)Cc1ccccc1CNC2=O`, the Potency result was “inactive”. As to `O=c1[nH]c(N2CCOCC2)nc2c1CCN(Cc1cccc(F)c1)CC2`, the Potency result is “inactive”. Turning to `CC(=O)N1CCC(C(=O)NCC2CCN(c3cc(-c4ccc(C)cc4)[nH]n3)CC2)CC1`, the Potency entry was “inactive”. The result for `O=C(Nc1ccccc1)N1CCc2nc(-c3ccccc3)nc(-c3ccc(Cl)cc3)c2C1` reads “inactive”; that for `C=CCN1CCC2(CCC1=O)CN(Cc1ncc[nH]1)CCN2C` (centres undefined), “inactive”; that for `Cn1nccc1C(=O)N1CCCCCNC(=O)[C@@H]2CCC[C@@H]21`, “inactive”. Take `COc1ccc([C@@H](NC(=O)Cc2c(F)cccc2Cl)C2CC(O)C2)cn1` (some centres undefined): the Potency result was “inactive”. The result for `Cc1ccc(C(=O)N2CCC(c3nn(-c4ccccn4)c(=O)[nH]3)CC2)cc1` reads “inactive”.
